Test [1] has as its target PEG-3 (UniProt Q6IN02). The experiment in a line: inhibition of PEG-3 promoter-driven reporter – cell-based, HeLa, luciferase, CREF/GAPDH counter-screen panel, dose response (AID 624167). The following applies: CREF/GAPDH counter-screens; HeLa PEG-Prom luciferase reporter, overnight, run 1, dose range 1, at 100 µM (top of the series) unless noted.
The target of test [2] is PEG-3 (UniProt Q6IN02). Described as above. The following applies: CREF/GAPDH counter-screens; HeLa PEG-Prom luciferase reporter, overnight, run 2, dose range 1, at 100 µM (top of the series) unless noted. (In general: The purpose of a counterscreen is to sort out artefacts and off-target activity.)
For test [3], the system named is Rat fibroblasts (CREF). The test is described as above. The following applies: CREF/GAPDH counter-screens; run 1, dose range 1, at 100 µM (top of the series).
Test [4] deals with Rat fibroblasts (CREF). The description is as above. Particulars: CREF/GAPDH counter-screens; run 2, dose range 1, at 100 µM (top of the series).
Test [5] has as its target Tumor necrosis factor receptor superfamily member 10B (Homo sapiens) (UniProt O14763). The experiment in a line: viability loss of caspase-8 NB7 cells with TRAIL – with/without TRAIL, luminescence panel, confirmation (AID 651596). Particulars: NB7 neuroblastoma + caspase-8, TRAIL sensitization, NB7 Caspase-8, with TRAIL, mean of runs, at 10 µM, stronger effect = higher value.
Assay in test [6]: as above
The following applies: NB7 neuroblastoma + caspase-8, without TRAIL, NB7 Caspase-8, without TRAIL, mean of runs, at 10 µM.

Sequence of PEG-3 (Q6IN02 whole entry, looked up): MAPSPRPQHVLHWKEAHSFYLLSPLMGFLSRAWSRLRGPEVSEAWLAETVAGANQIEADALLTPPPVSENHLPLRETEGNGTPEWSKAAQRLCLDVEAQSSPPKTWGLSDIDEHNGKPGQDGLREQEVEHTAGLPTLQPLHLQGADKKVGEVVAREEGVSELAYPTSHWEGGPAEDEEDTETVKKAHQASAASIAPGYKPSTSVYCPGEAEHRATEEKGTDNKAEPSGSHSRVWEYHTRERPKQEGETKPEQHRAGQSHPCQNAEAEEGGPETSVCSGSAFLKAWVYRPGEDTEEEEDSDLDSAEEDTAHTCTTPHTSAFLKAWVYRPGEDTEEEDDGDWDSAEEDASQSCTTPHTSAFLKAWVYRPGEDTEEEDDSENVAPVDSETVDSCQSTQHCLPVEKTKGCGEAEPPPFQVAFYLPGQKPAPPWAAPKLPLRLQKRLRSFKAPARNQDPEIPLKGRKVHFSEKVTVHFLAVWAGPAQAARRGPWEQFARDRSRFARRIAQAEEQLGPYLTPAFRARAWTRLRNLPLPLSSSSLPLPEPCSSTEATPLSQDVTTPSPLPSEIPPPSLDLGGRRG
Sequence of Tumor necrosis factor receptor superfamily member 10B (Homo sapiens) (O14763 whole entry, looked up): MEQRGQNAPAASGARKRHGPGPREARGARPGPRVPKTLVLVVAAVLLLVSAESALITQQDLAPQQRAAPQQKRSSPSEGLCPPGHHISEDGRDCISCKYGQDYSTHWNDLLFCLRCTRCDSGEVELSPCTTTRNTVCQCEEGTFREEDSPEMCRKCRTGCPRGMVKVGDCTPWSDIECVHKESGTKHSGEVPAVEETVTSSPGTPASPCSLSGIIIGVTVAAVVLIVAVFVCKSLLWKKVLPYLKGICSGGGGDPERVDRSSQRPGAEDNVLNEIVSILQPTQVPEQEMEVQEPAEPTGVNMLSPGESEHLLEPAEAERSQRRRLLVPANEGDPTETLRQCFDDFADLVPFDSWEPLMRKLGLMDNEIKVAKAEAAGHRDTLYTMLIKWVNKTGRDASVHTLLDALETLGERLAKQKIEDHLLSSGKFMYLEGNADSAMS

Regarding `COc1cccc2nc3c(C(=O)NCCN(C)C)cccc3cc12`, the inhibition in test [1] worked out at 98.9%; in test [2] it was 101%; in test [3], 98%; in test [4], 95.2%.

In the case of `Brc1ccc(N=Nc2ccc3ccccc3n2)cc1`, the inhibition in test [1] is 93.5%; in test [2] it was 94.5%; in test [3], 97.1%; in test [4] it was 96.3%.

With `Cc1ccc(NC(=S)NC(=O)c2ccc(F)cc2)cc1S(=O)(=O)Nc1ccccc1Cl`, the inhibition is 70.7% in test [1], 36.1% in test [2], -12% in test [3] and 91.7% in test [4].

As to `CN(C)S(=O)(=O)c1ccc(-c2csc(N/N=C/c3ccc(O)cc3)n2)cc1`, the inhibition in test [1] is 99.1%; in test [2], 101%; in test [3], 97.4%; in test [4] it was 98.8%.

With `CN(C)CC1CCC/C(=C\c2ccc(OC(=O)c3ccc(Cl)cc3)cc2)C1=O` (configuration not stated), the inhibition in test [1] is 97.7%; in test [2] it was 99%; in test [3], 51.4%; in test [4], -21.7%.

As to `O=C(OCC(F)(F)F)c1cccc(COc2ccc3ccccc3c2)c1`, the inhibition in test [1] came to 96.5%; in test [2] it was 92.4%; in test [3], 86.6%; in test [4] it was 85.7%.

As for `CCOc1ccc2nc(NC(=O)c3ccccn3)sc2c1`, the inhibition in test [1] was found to be 88%; in test [2], 83.6%; in test [3], 87.1%; in test [4], 83.4%.

Take `CCc1ccn2cc(-c3ccc4c(c3)OCO4)nc2c1`: the inhibition is 96% in test [1], 89.2% in test [2], -17.6% in test [3] and 97.5% in test [4].

Regarding `Cc1cc(NC(c2cccnc2)c2ccc3cccnc3c2O)no1` (configuration not stated), the inhibition in test [1] came out at 63.9%; in test [2], 74%; in test [3], 59.7%; in test [4], 94.9%.

Regarding `O=C(O)c1ccc(N/N=C/c2ccc3c(c2)OCO3)cc1`, the inhibition worked out at 98% in test [1], 102% in test [2], 67.2% in test [3] and 62.5% in test [4].

Turning to `O=C(Nc1nc2ccccc2[nH]1)c1ccccc1F`, the inhibition in test [1] came to 97.3%; in test [2] it was 98.3%; in test [3], 98.8%; in test [4], 99.2%.

Turning to `O=c1c(Cl)c(N2CCCCC2)cnn1-c1nc2ccccc2[nH]1`, the inhibition in test [1] is 96.7%; in test [2], 95%; in test [3] it was 100%; in test [4] it was 100%. For the same molecule, the activity was 96.4% in test [5] and 96.5% in test [6].

In the case of `COc1ccc(-c2nc(-c3ccccn3)no2)cc1`, the inhibition stood at 99.7% in test [1], 96.8% in test [2], 99.9% in test [3] and 99.4% in test [4]. The activity in test [5] was 96.7%; in test [6], 95.7%.

With `O=C(Nc1ccccn1)c1cc2ccccc2o1`, the inhibition is 82.3% in test [1], 96.6% in test [2], 99.4% in test [3] and 98.8% in test [4]. In addition, the activity is 90.3% in test [5] and 89.6% in test [6].

As usually defined, the inhibition is the drop in the measured response relative to a control, in per cent.

For the origin of these results see PubChem BioAssay.
